Results published in article PMC7819943, “Rice protein-binding microarrays: a tool to detect cis-acting elements near promoter regions in rice”.
Over roughly 35,000 sequences, “fluorescence intensity (a.u.)” has its median near 10,000; the highest 2% begin near 52,000. The sample holds the highest values, similar sequences and a random draw of the others, so the mix is not that of the screen.

target: T1, OsWOX13 (Oryza sativa, UniProt Q5QMM3 1-267); experiment: protein-binding microarray (RPBM); PBS, 2% BSA, 51.3 ng/ul salmon testes DNA, 50 uM zinc acetate, 200 nM TF, 25 C, 1 h; high values mean tight binding; conditions: protein: recombinant; tags: N-terminal polyhistidine and DsRed monomer fusion (pET32a); label: CyDye5-dUTP incorporated in the synthesized complementary strand; 3' TTTTT single-stranded linker to array surface; dsDNA, one strand shown
T1 sequence: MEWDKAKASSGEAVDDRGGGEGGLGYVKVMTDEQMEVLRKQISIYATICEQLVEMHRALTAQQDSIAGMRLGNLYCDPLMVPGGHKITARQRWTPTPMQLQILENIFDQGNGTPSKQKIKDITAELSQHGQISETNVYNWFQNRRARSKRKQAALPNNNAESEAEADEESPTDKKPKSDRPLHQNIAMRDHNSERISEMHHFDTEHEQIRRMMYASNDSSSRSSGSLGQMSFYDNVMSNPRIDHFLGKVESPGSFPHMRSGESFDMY
Summary of the method: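 Ni–NTA purification followed expression in E. coli BL21-CodonPlus of transcription factors fused N-terminally to a polyhistidine tag and DsRed. At 200 nM in PBS with 2% BSA, salmon testes DNA and 50 µM zinc acetate, the protein was incubated for 1 h at 25 °C with a custom Agilent array that had been primer-extended with Cy5-dUTP and blocked with 2% BSA. After washing, the array was read on an Axon 4000B scanner. The binding signal is per-feature fluorescence intensity in arbitrary units.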

Sequence | binding signal
GATGATTTGATTAGATTAGGTTAGGTTTGTTATTCACCTACGGAGTCACCTAGTGCAG | 65500 fluorescence intensity (a.u.)
CATGACATACAATTTATCAGATCCAATTTTAGGATTATTCCGGAGTCACCTAGTGCAG | 10900 fluorescence intensity (a.u.)
GAAATTATTTGAAATTTTGACTGATTTTGAATGAATTTGACGGAGTCACCTAGTGCAG | 15200 fluorescence intensity (a.u.)
ATATATAATCATTGATCTTAATTATTGAGTGTCAGTAGTACGGAGTCACCTAGTGCAG | 24400 fluorescence intensity (a.u.)
TTGATTGATGTCATTTAAATTATCATTGGTCTTGGTGTATCGGAGTCACCTAGTGCAG | 41100 fluorescence intensity (a.u.)
CAAAATTGAAAACTTCTTATTTGAAATTCAAAACTTTCAACGGAGTCACCTAGTGCAG | 10200 fluorescence intensity (a.u.)
ATAGATAGATTTCTCCATAAGTAATTACATTGTAGGTAGGCGGAGTCACCTAGTGCAG | 28500 fluorescence intensity (a.u.)
TGTAATTTGTTCTTGTTATCATCAATCCCATATAAACTGGCGGAGTCACCTAGTGCAG | 22300 fluorescence intensity (a.u.)
TTACATGATTATGTTAATTACTACACAATTATAGGGCCTACGGAGTCACCTAGTGCAG | 42500 fluorescence intensity (a.u.)
ATTGATTGATCAAGACTGCATGGCAATACTCGACGTGCTGCGGAGTCACCTAGTGCAG | 64800 fluorescence intensity (a.u.)
AAACAGACAAACTACACTAATTGTGATGACTCTGGATTTTCGGAGTCACCTAGTGCAG | 8340 fluorescence intensity (a.u.)
GGGTGATATAAATTAGGAGGTGATAATAATTATTTCTTGGCGGAGTCACCTAGTGCAG | 26700 fluorescence intensity (a.u.)
GCAATCTTTCATTATCATAATTGGTCGTAGCTTTAATTACCGGAGTCACCTAGTGCAG | 8430 fluorescence intensity (a.u.)
TTGTGACTTGACTTTGCCAATCTTAGTCTATTTTCTCGAGCGGAGTCACCTAGTGCAG | 5270 fluorescence intensity (a.u.)
TCGATAAATTGAGGAGACCAAAATTCACGAAATCAACATACGGAGTCACCTAGTGCAG | 7550 fluorescence intensity (a.u.)
TAATAATTAGTGATTAATTATCCTGACCATTGATTCAACACGGAGTCACCTAGTGCAG | 48300 fluorescence intensity (a.u.)
GTTTGTTAATTATTCACTAATCTCTAGTACTATAGTTGTACGGAGTCACCTAGTGCAG | 17100 fluorescence intensity (a.u.)
GATCAATAATTGAATATATTTTAATAATAAATTTGTCTTGCGGAGTCACCTAGTGCAG | 55500 fluorescence intensity (a.u.)
CATAAACTGAAGCTCATAATTGTTTGTGAAATCGTTTATCCGGAGTCACCTAGTGCAG | 16900 fluorescence intensity (a.u.)
TTGGCCTTCAATCATTGACACTTGGACAGAACAAATCAATCGGAGTCACCTAGTGCAG | 26000 fluorescence intensity (a.u.)
AATGGAGATTGGATCTGATTGGTTGTTGTTGCTTGAGGATCGGAGTCACCTAGTGCAG | 62600 fluorescence intensity (a.u.)
GACTTGACTAATTGATTTGTGTAGATTTCTAAAAGCAAGGCGGAGTCACCTAGTGCAG | 58600 fluorescence intensity (a.u.)
ATCTCCAAAATTTTAAATTTTAATTAAAACCTAACTTACACGGAGTCACCTAGTGCAG | 6930 fluorescence intensity (a.u.)

Sequence | binding signal
TGTTAGATGATAAAACATGATTAATATTTTATGCGTGACTCGGAGTCACCTAGTGCAG | 8120 fluorescence intensity (a.u.)
GTGCTCTTGATTGGCACATGAGCCTTGGCGGCGGTGACCTCGGAGTCACCTAGTGCAG | 35600 fluorescence intensity (a.u.)
ATCTAAGCTCATCTCAACCAATCACAACCATCGTTGATTTCGGAGTCACCTAGTGCAG | 3410 fluorescence intensity (a.u.)
TATGGTTAATTATGTATTTATCGACAACGGGATGTTCGTACGGAGTCACCTAGTGCAG | 15000 fluorescence intensity (a.u.)
AATCAAATCATCTCATCAAAGTCCAATCCCGCTAGCTCCACGGAGTCACCTAGTGCAG | 9000 fluorescence intensity (a.u.)
GTGTGATTTGCTAATTGGGTTTGTTATGAAGCTGGTTATCCGGAGTCACCTAGTGCAG | 54000 fluorescence intensity (a.u.)
ATAATCCCTTGCGATTTATATTGAATTAATAGTTCTTGTTCGGAGTCACCTAGTGCAG | 65000 fluorescence intensity (a.u.)
GAGCGATTATAAAATTAATTGCTCCGCGGCTTAAGCCGAGCGGAGTCACCTAGTGCAG | 5680 fluorescence intensity (a.u.)
GTGATTGATATCGATTCTGATTGATGCCTTTGCCTGGTACCGGAGTCACCTAGTGCAG | 57000 fluorescence intensity (a.u.)
GGAGGGAGTAGAATAATGATTGATTTAAGTTAATACTAGCCGGAGTCACCTAGTGCAG | 23500 fluorescence intensity (a.u.)
TTGACAGTTAATCCTAGGTCTATCTATCGCACTGAGTTTGCGGAGTCACCTAGTGCAG | 12400 fluorescence intensity (a.u.)
GATTCAATGATGGATTTAATAAAACTAATTTGGTATTGCTCGGAGTCACCTAGTGCAG | 18700 fluorescence intensity (a.u.)
ACAATTGAAGATAAATGACAAACCAATAAACCATTTGTTTCGGAGTCACCTAGTGCAG | 5080 fluorescence intensity (a.u.)
AACTTGAAACAATTTGATTTTGACTAAAGTCAAAACGTCTCGGAGTCACCTAGTGCAG | 4710 fluorescence intensity (a.u.)
GCTGACTGGATAAAATCTGATAAGCGTGAAGATGACCTTTCGGAGTCACCTAGTGCAG | 21400 fluorescence intensity (a.u.)
TACTCCTGTTGATAGGTATATTGATCTGAATCATCTGGTACGGAGTCACCTAGTGCAG | 3790 fluorescence intensity (a.u.)
CATATAAATTGACAACTTCTACTTAAACCTGACATGTGGGCGGAGTCACCTAGTGCAG | 54500 fluorescence intensity (a.u.)
GCTCTATCACAAAATAAACTAGAGTTATGAAGCTGGATTTCGGAGTCACCTAGTGCAG | 4850 fluorescence intensity (a.u.)
TGCCACACAAATTTTGCAAAATTTGTGATATGCCACCTGACGGAGTCACCTAGTGCAG | 6080 fluorescence intensity (a.u.)
AGTGATTAATGAGACAAATAGTACTTTATTGTGACAAGTACGGAGTCACCTAGTGCAG | 30900 fluorescence intensity (a.u.)
AATGCAGGAACAGCATAAGCTTTGCGTATATTTGTATTAACGGAGTCACCTAGTGCAG | 65500 fluorescence intensity (a.u.)
AATGTGATTTTCATGTATCCAATTAAAATATTTTAAGAAGCGGAGTCACCTAGTGCAG | 9180 fluorescence intensity (a.u.)
CATTTGCTAATGACGGATTAATTAGGGTTTATAAATTCGTCGGAGTCACCTAGTGCAG | 24400 fluorescence intensity (a.u.)
